Assay outcomes from PubChem.
Rows were chosen to be rich in hits. Some 3.6% of all compounds tested hit in one or more screens of this group.
AmpC no deterg: qHTS Inhibitors of AmpC Beta-Lactamase (assay without detergent) | P00811 | AmpC nitrocefin hydrolysis, absorbance 480 nm, 0.0001% Triton | Potency, µM (highest dose often 57.1 µM), for inactives: at the highest dose activity change, negative = inhibition, most hits filed as inhibitors | 330,000 tested, 0.52% active;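 also: plate controls were no compound for no effect and no enzyme for full effect; nearly all actives have a fitted effect of over 20% in size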
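AmpC (5.3 nM in the dispensed reagent) in 20 mM phosphate pH 7.0 with 0.01% (detergent screen) or 0.0001% Triton X-100 was preincubated with compounds for 15 min at room temperature. Nitrocefin was then added from an 800 uM solution, and hydrolysis was followed at 480 nm.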
Sm TGR block: qHTS Assay for the Inhibitors of Schistosoma Mansoni Peroxiredoxins. purified TGR, DTNB reduction, TNB absorbance 405 nm. Potency, µM (series often up to 114 µM), for the others: at the top dose activity change, negative = inhibition, hits mostly inhibitors. 360,000 tested, 3% active. AID 485364, 2010; also: nearly all actives have a fitted effect of over 60% in size
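TGR 20 nM + NADPH 100 uM (dispensed conc.), cpd preinc 15 min RT; start with NADPH (500 uM addition) then DTNB (15 mM addition). Kinetic TNB absorbance, 405 nm filter. Four-parameter Hill fit across titration.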
FBPA Giardia inh: qHTS Assay for Inhibitors of Fructose-1,6-bisphosphate Aldolase from Giardia Lamblia; A8B2U2; purified Giardia FBPA; Potency, µM (top dose mostly 59.6 µM), without a hit: at the top dose activity, negative = inhibition, hits mostly inhibitors; 290,000 tested, 0.71% active; also: nearly all actives have a fitted effect of over 55% in size
Target sequence (A8B2U2 whole entry, looked up): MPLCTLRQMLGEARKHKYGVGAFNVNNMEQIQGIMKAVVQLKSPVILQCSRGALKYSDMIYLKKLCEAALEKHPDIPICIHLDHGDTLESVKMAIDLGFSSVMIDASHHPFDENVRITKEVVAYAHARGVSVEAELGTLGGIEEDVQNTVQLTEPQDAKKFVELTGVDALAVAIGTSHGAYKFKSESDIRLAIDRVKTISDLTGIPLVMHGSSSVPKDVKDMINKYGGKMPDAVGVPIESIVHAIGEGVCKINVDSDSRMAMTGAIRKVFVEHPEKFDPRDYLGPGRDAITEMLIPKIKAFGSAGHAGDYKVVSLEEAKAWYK
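40 nM FBPA preincubated 10 min at RT with compound (up to 57.5 uM final), then substrate plus GAPDH/TPI/NAD/arsenate coupling and diaphorase/resazurin added. Fluorescence read after 20 min at RT, 525/598 nm.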
AmpC detergent: qHTS Inhibitors of AmpC Beta-Lactamase (assay with detergent); P00811; AID 485294, 2010; AmpC hydrolysis of nitrocefin, absorbance 480 nm, 0.01% Triton; Potency, µM (doses to about 114 µM), inactives show at the highest dose activity change, negative = inhibition, usual class: inhibitors; 370,000 tested, 0.041% active;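 also: 0% = no-compound wells and -100% = no-enzyme wells; nearly all actives have a fitted effect of over 25% in size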
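20 mM phosphate pH 7.0 + 0.01% (detergent screen) or 0.0001% Triton X-100; 5.3 nM AmpC reagent; cpd preinc 15 min RT; nitrocefin (800 uM stock) to start; A480 q20 s × 4 min; Activity was normalised to no-enzyme and no-compound control wells.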
* = called active by the depositor; ? = inconclusive; . = no result given; [ ] = another dose, or the depositor's remark. Calls follow the shape of the dose curve; as a rule, active = well fitted curve in the direction sought with a large enough effect; inconclusive = small, poorly fitted or top-dose-only effect, or another doubt; inactive = no such curve, though single readings can be large; an effect the other way counts as inactive or inconclusive. Unless noted, % is scaled to controls: 0 for no effect and ±100 for the full control effect; potency is read from the fitted curve at half-maximal effect.

SMILES	AmpC no deterg	Sm TGR block	FBPA Giardia inh	AmpC detergent
COc1ccc(CC(=O)NCC(C)(C)N2CCOCC2)cc1	-4%	10%	.	3%
CCC(=O)NC(=S)Nc1ccc(NC(=O)c2cccnc2)cc1	-21%	?	-1%	2%
COC(=O)C(NC(=O)CCc1c(C)nc2c(-c3ccccc3)c(C)nn2c1C)C(C)C (stereo not given)	.	-14%	.	-10%
NNC(=O)c1cn2ccccc2n1	-8%	3%	-30%	-6%
CN(C)CCNC(C(=O)Nc1cccc(S(=O)(=O)N2CCOCC2)c1)c1ccccc1 (stereo not given)	-10%	-8%	.	-4%
COC(=O)c1ccccc1NC(=S)NC(=O)c1ccccc1C	-59%	?	-10%	40µM*
COc1ccc(S(=O)(=O)N(NC2=NS(=O)(=O)c3ccccc32)C(=O)C(C)C)cc1	-40%	-2%	1%	-3%
N#C/C(=C/c1ccc(N2CCOCC2)o1)C(=O)NC1CCCCC1	3%	32µM*	-19%	3%
CN=c1scc(C)n1/N=C/c1ccc(O)c(O)c1O	-37%	22µM*	3.2µM*	6%
O=C1NCCN(Cc2c(F)cccc2Cl)C1CC(=O)N1CCCCO1 (stereo not given)	12%	-16%	-1%	-4%
Cc1ccc(S(=O)(=O)Cc2ccc(C(=O)N3CCCCCC3)o2)cc1	9%	16µM*	1%	?
CCCCN(Cc1cc2cc(OC)ccc2[nH]c1=O)C(=O)c1ccco1	-14%	45µM*	-16%	?
CNC(=S)N/N=C/c1ccc(-c2cccc(C(=O)O)c2)o1	-26%	-33%	?	2%
Oc1ccc(C(c2nnnn2C2CCCC2)N2CCc3ccccc3C2)cc1 (stereo not given)	-45%	3.2µM*	-11%	3%
CC(=O)c1ccc2noc(-c3cccc(C)c3)c2c1	-4%	18µM*	7%	?
COc1cc(OC)c2c(c1)OC(c1ccccc1)CC2=O (stereo not given)	.	.	-10%	.
COc1cc(OC)c2c(c1O)OC(c1ccccc1)CC2=O (stereo not given)	-26%	50µM*	-19%	4%
O=C(Nc1ccc(Br)cc1C(=O)c1ccccc1Cl)c1ccc(Br)cc1	.	2%	.	11%
Cc1ccnc(NC(=S)NC(=O)/C=C/c2ccco2)c1	-44%	25µM*	?	1%
O=C(COC(=O)/C=C/c1cccc(C(F)(F)F)c1)NCCN1C(=O)CSC1=O	0%	-1%	.	7%
Cc1cccc(NC(c2ccccc2C)c2ccc3ccc(C)nc3c2O)n1 (stereo not given)	.	3.5µM*	.	18%
Cc1ccc(NC(=O)COC(=O)C2=NN(c3ccccc3)C(=O)CC2)c(Br)c1	4%	-4%	.	4%
Cc1cccc(N/N=C/c2ccc(O)c(O)c2O)c1	?	7.1µM*	14µM*	-6%
O=C(NCCSCc1ccco1)c1ccc(=O)[nH]c1	-19%	35µM*	-13%	-4%
C=CCN(CC=C)S(=O)(=O)c1ccc(NC(=S)NC(=O)c2ccco2)cc1	35µM*	?	-29%	-13%
SMILES	AmpC no deterg	Sm TGR block	FBPA Giardia inh	AmpC detergent
COc1ccc(C2/C=C\CN(C(=O)C3CCCC3)C(C)C(=O)N2Cc2ccc(F)cc2)cc1 (stereo not given)	.	.	-1%	.
CCCOc1ccccc1NC(=O)/C=C/C(N)=O	-5%	3.2µM*	0%	-5%
CN(C)S(=O)(=O)c1cc(NC2CC(=O)N(c3ccc(F)cc3)C2=O)ccc1Cl (stereo not given)	-44%	25µM*	0%	-12%
Oc1ccc(/C=N/NC(=S)Nc2cccnc2)c(O)c1	-29%	-17%	-5%	-13%
O=C(c1ccco1)[C@@H]1[C@@H]2C(=O)N(c3ccccc3)C(=O)[C@@H]2C2c3ccccc3C=CN21 (stereo not given in full)	-16%	56µM*	-21%	-13%
Cc1ccccc1N1C(=O)CC(Sc2nnc(-c3ccccc3)o2)C1=O (stereo not given)	-18%	2.8µM*	3%	-14%
CC1(C)CC(=O)C(C2C3=C(CC(C)(C)CC3=O)Oc3ccccc32)=C(O)C1 (stereo not given)	-7%	7.9µM*	-2%	-7%
COc1ccccc1C(=O)Nc1nc2n(n1)C(c1ccc(F)cc1)C=C(c1ccc(Cl)cc1)N2 (stereo not given)	.	-1%	.	-3%
CC(C)(C)NC(=O)CSc1nnc(-c2ccco2)n1Cc1ccco1	-20%	-26%	-4%	11%
CCOC(=O)N1CCN(C(=O)CNC2CCCCCCC2)CC1	-15%	-12%	?	-6%
Cc1cc(C)n(C(C)CC(=O)NCc2ccc(Cl)cc2)n1 (stereo not given)	.	0%	.	22%
Cc1cccc(NC(=O)CSc2nc(N)c(NC(=O)c3cccs3)c(=O)[nH]2)c1	-38%	-6%	4%	-9%
CC(=O)O/N=C1\C(=O)N(Cc2ccc(C)cc2)c2ccccc21	-31%	16µM*	8%	?
Cc1onc(-c2ccccc2Cl)c1C(=O)Nc1cccc(S(=O)(=O)NC2=NCCC2)c1	-20%	-6%	.	-7%
Cc1csc(SCC(=O)Nc2cc(S(=O)(=O)N(C)C)ccc2C)n1	-11%	-14%	.	-15%
Cc1cc(C)n(-c2nc3ccccc3nc2Nc2cccc(C(=O)NCCc3ccccc3)c2)n1	.	6%	.	17%
Cc1cc(Cn2nnnc2-c2ccncc2)cc(C)c1O	-1%	2.5µM*	2%	-11%
Cc1ccccc1OCC1CNC(=O)O1 (stereo not given)	0%	.	0%	-7%
CCN(CC)C(=O)Cc1c(OC)ccc2cc(Br)ccc12	46%	4%	-5%	1%
CC(/C=N/NC(=O)c1ccncc1)=C\c1ccccc1	-8%	-3%	0%	-11%
COC(=O)c1ccc(N2C(=O)CC(Sc3n[nH]c(C)n3)C2=O)cc1 (stereo not given)	-6%	1.4µM*	-18%	-9%
CN1CCC(=O)N(C(CSc2ccc(Br)cc2)c2ccccc2)CC1 (stereo not given)	.	.	7%	.
FC(F)(F)c1ccccc1NC(=S)Nc1cccc(Cl)c1	-8%[2.29 µM]	25µM*	-3%	-1%
COc1ccc(NC(=O)CN(C)C(=O)C(Sc2ccccc2)c2ccccc2)cc1 (stereo not given)	-20%	-1%	.	-1%
Cc1ccc(S(=O)(=O)N2CCN(C(=O)CN3CCOCC3)C2c2ccccc2)cc1 (stereo not given)	15%	40µM*	8%	-13%
Cc1ccc(C)c(NC(=O)c2ccc3nc(CCc4ccccc4)oc3c2)c1	.	-3%	.	16%
c1ccc(CSc2nnc(-c3ccco3)n2Cc2ccco2)cc1	-18%	45µM*	-2%	-10%
